Bioassay records as filed in PubChem.
In the library only some 3.8% were active in any assay of this set; here they are far more common.
TGFb inhibitor: blocks TGF-b signaling; 1.2% of 410,000 active; Potency, µM (highest dose often 46.1 µM), for the others: at the top dose activity, negative = inhibition, hits mostly inhibitors; HepG2 CAGA-GFP TGF-b/SMAD3 reporter, GFP fluorescence, 18 h; TGF-beta stimulated, 500 pg/mL final; AID 588855; note: % is set by controls: 0 for no effect and ±100 for the full control effect; nearly all actives have a fitted effect of over 65% in size
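Smad-responsive CAGA-GFP expression was quantified in HEPG2 cells exposed to compounds and 500 pg/mL final TGF-beta for 18 h at 37 degrees C; unstimulated wells defined full inhibition.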
HepG2 tox-1: counter-screen for TGF-b inhibitors: cytotoxicity in HepG2 cells; HepG2 CAGA-GFP viability, ATP luminescence, 18 h; Potency, µM (series often up to 46.1 µM), for inactives: at the highest dose activity change, negative = cytotoxicity, usual class: cytotoxic; 0.76% of 410,000 active; AID 588856
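HepG2 CAGA-GFP cells (1000/well, DMEM with 1% FBS) received compound, then TGF-beta at 500 pg/mL final, and were incubated 18 hours at 37 degrees C. Viability was read by CellTiter-Glo luminescence. Media-only wells were set as complete cell-killing and DMSO as no toxicity.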
S2 tox: viability counter-screen for ATXN expression inhibitors | 0.49% of 400,000 active | Potency, µM (series often up to 56.7 µM), hits mostly cytotoxic | S2 cells (HEK-293 line with an ATXN2-luciferase reporter) viability, CellTiter-Fluor protease fluorescence, 24 h | AID 651635; note: nearly all actives have a fitted effect of over 40% in size
HT1080 IDH1KD tx: kills HT-1080 cells with IDH1 knockdown; HT-1080 IDH1 knockdown viability, ATP luminescence, 48 h; Potency, µM (titrated, usually from 46.1 µM), for inactives: at the top dose activity, negative = toxicity, most hits filed as cytotoxic; 2% of 360,000 active; AID 686971;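 note: 0% = DMSO wells and -100% = cell-free medium wells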
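HT-1080-IDH1KD cells (IDH1 knocked down), 750/well in RPMI with 5% FBS, treated with compound 48 h at 37 degrees C. Viability by CellTiter-Glo luminescence, normalised to DMSO and no-cell wells; concentration-response curves classed.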
ATXN2 expr inh: ATXN2 expression inhibition; 0.72% of 360,000 active; AID 1745845; Potency, µM (highest dose often 57 µM), for the others: at the highest dose activity change, negative = inhibition, most hits filed as inhibitors; HEK-293 ATXN2-luciferase reporter, luminescence, 24 h; note: % is set by controls: 0 for no effect and ±100 for the full control effect; nearly all actives have a fitted effect of over 55% in size
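qHTS (up to 57 uM final) was run with 24 h compound exposure of reporter cells at 37 °C. Each well was multiplexed: SteadyGlo luminescence measured ATXN2-luciferase expression after a fluorogenic Gly-Phe-AFC viability readout (25 uM final).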
HT1080NT lethal: kills 2HG-producing HT-1080-NT fibrosarcoma cells; HT-1080-NT fibrosarcoma viability, CellTiter-Glo ATP luminescence, 48 h; Potency, µM (top dose mostly 46.1 µM), inactives show top-dose activity, negative = less viability, usual class: cytotoxic; 1.6% of 360,000 active;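 note: NT is the 2HG producing partner of a matched IDH1 knockdown line; 0% = DMSO-treated cells and -100% = media-only wells without cells; nearly all actives have a fitted effect of over 55% in size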
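Viability of the 2HG-overproducing fibrosarcoma line after 48 hours of compound exposure at 37 degrees C was determined by luminescence with CellTiter-Glo, and concentration-effect curves were then fitted and categorized.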
TGFb confirm: TGF-b pathway inhibition, cherry-pick retest; shares compounds with TGFb inhibitor; HepG2 CAGA-GFP TGF-b reporter, GFP fluorescence, 18 h; cells stimulated with TGF-beta, 500 pg/mL; Potency, µM (highest dose often 46.1 µM), inactives show top-dose activity, negative = inhibition, actives largely listed as inhibitors; 63% of 1,600 active; AID 720534; note: % is set by controls: 0 for no effect and ±100 for the full control effect; nearly all actives have a fitted effect of over 65% in size
HepG2 tox-2: HepG2 cytotoxicity, TGF-b inhibitor counterscreen; Potency, µM (titrated, usually from 46.1 µM), inactives show at the top dose activity, negative = cytotoxicity, most hits filed as inhibitors; shares compounds with TGFb inhibitor; HepG2 CAGA-GFP viability, ATP luminescence, 18 h; cells stimulated with TGF-beta, 500 pg/mL; 27% of 1,600 active; note: % is set by controls: 0 for no effect and ±100 for the full control effect; nearly all actives have a fitted effect of over 70% in size
CCL64 TGFb inh: orthogonal confirmation of TGF-b inhibitors in CCL64 cells; shares compounds with TGFb inhibitor; AID 720536; CCL64 CAGA-GFP reporter, TGF-b stimulated, GFP fluorescence, 18 h; 41% of 1,600 active; Potency, µM (titrated, usually from 46.1 µM), for the others: at the top dose activity, negative = inhibition, actives largely listed as inhibitors; note: nearly all actives have a fitted effect of over 65% in size
COP TGFb inh: blocks TGF-b signaling in HepG2 COP reporter; 3% of 1,600 active; HepG2 COP-GFP TGF-b reporter, GFP fluorescence, 18 h; cells stimulated by added recombinant TGF-beta; shares compounds with TGFb inhibitor; AID 720537; Potency, µM (top dose mostly 46.1 µM), inactives show top-dose activity, negative = inhibition, hits mostly inhibitors; note: nearly all actives have a fitted effect of over 70% in size
An asterisk follows results filed as active; i = inactive; ? = inconclusive; nt = not tested or not shown; ! = repeats disagree; [ ] = remark or other dose. Calls come from the whole dose curve; as a rule, active = well fitted curve in the direction sought with a large enough effect; inconclusive = small, poorly fitted or top-dose-only effect, or another doubt; inactive = no such curve, though single readings can be large; an effect the other way counts as inactive or inconclusive. Potency is the fitted concentration of half-maximal effect.

SMILES | TGFb inhibitor | HepG2 tox-1 | S2 tox | HT1080 IDH1KD tx | ATXN2 expr inh | HT1080NT lethal | TGFb confirm | HepG2 tox-2 | CCL64 TGFb inh | COP TGFb inh
Nc1ccc(CC(N)c2csc(Nc3ncccn3)n2)cc1 (centres undefined) | -5% | -4% | i | -30% | -24% | -14% | nt | nt | nt | nt
COC(=O)C1=C(c2ccc3ccccc3c2)C[C@@H]2CC[C@H]1N2C(=O)N1CCOCC1 | 13µM* | -29% | i | -18% | 0% | -10% | ? | -5% | 5% | 1%
CC(C)c1oc(=O)cc2c1[C@@H](O)[C@H]1OC(=O)[C@@]3(C)C[C@@H](O)[C@@H](O)[C@@]2(C)C13 (some centres undefined) | 8.9µM* | -25% | ? | 10µM* | ? | ? | 2.9µM* | ? | 5.2µM* | 16%
COc1ccc(CC2C(=O)NC(C)C(=O)N(C)C3C(=O)N(C)C(Cc4ccc(O)c(c4)Oc4ccc(cc4)C3O)C(=O)NC(C)C(=O)NC(C)C(=O)N2C)cc1 (centres undefined) | -116% | -20% | ? | 0.073µM* | 0.084µM* | 0.46µM* | 0.0065µM* | 1.6µM* | 0.012µM* | 5%
C=Cc1cc(OC)c2c(c1)c(=O)oc1c2cc(OC)c2c(O)ccc(C3OC(C)C(O)C(C)(O)C3O)c21 (centres undefined) | 1.4µM* | 24% | i | 1.5µM* | 1.7µM* | 9.2µM* | 0.92µM* | 1.2µM* | 2.1µM* | 7%
C[C@@H]1CC2C3CC=C4C[C@@H](O)CC[C@]4(C)C3CC[C@]2(C)[C@H]1O (some centres undefined) | 0% | -5% | i | 1% | 8% | 2% | nt | nt | nt | nt
CC[C@]1(O)CC[C@H]2[C@@H]3CCC4=CCCC[C@@H]4[C@H]3CC[C@@]21C | nt | nt | ? | nt | -23% | nt | nt | nt | nt | nt
CCCSc1cc(OC)c(CCN)cc1OC | nt | nt | i | nt | nt | nt | nt | nt | nt | nt
NC1=C(Br)C(=O)c2ccccc2C1=O | 5.6µM* | 5.6µM* | ? | 21µM* | ? | 26µM* | 5.2µM* | 8.2µM* | 9.2µM* | ?
COc1ccc(NC(=O)Cn2c(=O)oc3cc(S(=O)(=O)NCc4ccccc4)ccc32)c(OC)c1 | 0% | -32% | nt | nt | nt | nt | nt | nt | nt | nt
c1ccc2nc3ccccc3cc2c1 | ? | -17% | nt | nt | nt | nt | nt | nt | nt | nt
Cc1ccc(N2C(=O)NC(=O)/C(=C\C=C\c3ccco3)C2=O)cc1C | 13µM* | -5% | 14µM* | -22% | 7.9µM* | -16% | 2.6µM* | 2.9µM* | 4.6µM* | ?
NC(=Nc1ccccc1)NN=Cc1c[nH]c2ccccc12 | ? | -45% | ? | ? | -3% | ? | nt | nt | nt | nt
CN1C(=O)c2ccccc2Sc2ccc(NC(=O)N3CCN(c4ccccc4)CC3)cc21 | ? | -21% | nt | nt | nt | nt | nt | nt | nt | nt
O=c1[nH]c2ccccc2n1C1CCN(C(c2nnnn2C2CCCC2)C2CC2)CC1 (centres undefined) | -3% | -8% | ? | 12% | -19% | 13% | nt | nt | nt | nt
CC12CCC(O)CC1CCC1C2CCC2(C)C(C3=CC(=O)OC3)CCC12O (centres undefined) | 4µM* | -33% | ? | 1.2µM* | 0.84µM* | 1.5µM* | 16µM* | 2.6µM* | 1.3µM* | 56%
CC12CC[C@H]3[C@@H](CCC4(O)C[C@H](O)CCC34/C=N/NC(=O)c3ccccc3[N+](=O)[O-])C1(O)CCC2C1=CC(=O)OC1 (some centres undefined) | 0% | -59% | ? | ? | ? | ? | nt | nt | nt | nt
Cc1ccc(-c2cc(-c3ccccc3)cc(-c3ccccc3)[n+]2-c2ccc(C(=O)O)cc2)cc1 | 18% | -3% | i | 9% | 5% | 14% | nt | nt | nt | nt
O=C(O)CSCC(=O)N(Cc1ccccc1)c1nc(-c2ccccc2)c(-c2ccccc2)s1 | ? | -10% | i | -19% | -10% | -11% | nt | nt | nt | nt
O=C1NCN(c2ccccc2)C12CCN(C(CCc1ccccc1)c1nnnn1-c1ccc3c(c1)OCCO3)CC2 (centres undefined) | 13µM* | 4% | ? | -29% | 0% | ? | ? | -7% | 4.1µM* | 6%
CCOc1ccc(NC(=O)Cn2c(=O)oc3cc(S(=O)(=O)N4CCC(C)CC4)ccc32)cc1 | ? | -47% | i | nt | ? | nt | nt | nt | nt | nt
CCN1C[C@]2(OC(=O)c3ccccc3NC(C)=O)CC[C@H](OC)[C@@]34[C@H]5CC6[C@@H](OC)C[C@](O)(C(C[C@@H]23)[C@@H]14)[C@@]5(O)[C@@H]6OC | nt | nt | nt | nt | 4% | nt | nt | nt | nt | nt
CC1CCC/C=C/C2CC(O)CC2C(O)/C=C/C(=O)O1 (centres undefined) | 0.11µM* | -39% | ? | ? | ? | ? | 0.065µM* | ? | ? | 67%
O=C1NCN(c2ccccc2)C12CCN(C(c1cc3ccccc3o1)c1nnnn1C1CCCC1)CC2 (centres undefined) | ? | 0% | ? | ? | ? | ? | nt | nt | nt | nt
O=C1NCN(c2ccccc2)C12CCN(C(c1cc3ccccc3o1)c1nnnn1Cc1ccccc1)CC2 (centres undefined) | 14µM* | 0% | nt | ? | ? | ? | 21µM* | -20% | 15µM* | 5%
CC(O)CN1CCN(CC(=O)[O-])CCN(CC(=O)[O-])CCN(CC(=O)[O-])CC1.[Gd+3] (centres undefined) | nt | nt | i | nt | 8% | nt | nt | nt | nt | nt
N#Cc1cn(C2OC(CO)C(O)C2O)c2ncnc(N)c12 (centres undefined) | 0.1µM* | -36% | ? | 0.21µM* | ? | ? | 0.23µM* | 0.15µM* | 0.1µM* | 12%
